In PubChem BioAssay AID1259415 (National Center for Advancing Translational Sciences (NCATS), 2018):
Among all 410,000 compounds or so, about 18,000 (4.4%) were called active. Roughly 7% stayed inconclusive and do not appear here. Rule as the data show it: active = activity change below about -60%; inconclusive = no clear call, values can overlap the other calls; inactive = above about -39%. The sample as a whole holds a higher share of actives than the screen did.

Test: qHTS Assay for inhibitors of the human cytomegalovirus (HCMV)
Conditions: HFF cells, HCMV-luciferase reporter, 72 h; at 57.5 µM; stronger effect = lower value
In short: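 Screen run at 2 compound doses on HFFs infected with reporter HCMV, MOI 1 PFU/cell. Luciferase activity from cell lysates at 72 h post infection gave inhibition relative to buffer-only and Salinomycin wells.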
% is scaled to controls: 0 for no effect and ±100 for the full control effect.

SMILES	activity change, negative = inhibition
CCCCN1C(N)=NC[C@@H]1CC1CCCCC1	-18.4% (inactive)
CC(C)C12CN3CC(C(C)C)(CN(C1)C3c1ccc(OCc3ccccc3)cc1)C2=O (stereo unspecified)	-7.28% (inactive)
CN(C(=O)c1ccc2c(c1)N(Cc1cccc(Cl)c1)C(=O)c1ccccc1S2=O)C1CCCCC1 (stereo unspecified)	-63.4% (active)
COc1ccc(OC)c(NC(=O)CSC2=Nc3ccccc3C3=NC(CC(=O)NCc4ccc(F)cc4)C(=O)N23)c1 (stereo unspecified)	-67.3% (active)
CCc1ccccc1N1CC(c2nc3ccccc3n2CCCCOc2ccccc2)CC1=O (stereo unspecified)	-4.32% (inactive)
CCOC(=O)c1cccc(NC(=O)c2cc(CN3CCCC3)on2)c1	88.3% (inactive)
CNS(=O)(=O)c1ccc(NC(=O)Nc2ccc3c(c2)OCO3)cc1	61.9% (inactive)
CCCCOc1ccc(CN2C(=O)C(=O)c3cc(Br)cc(C)c32)cc1OC	-102% (active)
CCN1CCN(c2cc3nc(C)n(Cc4ccccc4)c(=O)c3cc2NC(=O)c2ccccc2F)CC1	-85.2% (active)
CCCNC(=O)c1ccc2c(c1)ncn2-c1ccc(C)cc1C	-6.25% (inactive)
CCCC(=O)Nc1cc(C(=O)NCc2ccc(OC)cc2)ccc1S(=O)(=O)c1ccc(Cl)cc1	12.9% (inactive)
COc1cccc(-n2cc(C(=O)NCc3cccc(Cl)c3)c3ccccc3c2=O)c1	-23.6% (inactive)
O=C(CCN1CCCCC1)N=Nc1c(O)[nH]c2ccccc12	8% (inactive)
COc1ccc(C(=O)NC(=S)NNC(=O)CCc2ccccc2)cc1	-85.4% (active)
O=C1CCCCN1CCCC(=O)N1CCCC(Nc2ccc(F)cc2)C1 (stereo unspecified)	4.92% (inactive)
O=S(=O)(c1ccc(Br)cc1)c1nnn2c1nc(N1CCOCC1)c1sccc12	18.7% (inactive)
Cc1ccc(N2CC(C(=O)Nc3ccc(N(C)C)cc3)CC2=O)cc1Cl (stereo unspecified)	1.89% (inactive)
CC(=O)Nc1ccc(C(=O)Nc2cccc(S(=O)(=O)NC3=NCCC3)c2)cc1	-22.7% (inactive)
CCN(C(=O)Cn1c(=O)nc(-c2ccccc2)c2cc(Cl)ccc21)c1cccc(C)c1	-20.1% (inactive)

SMILES	activity change, negative = inhibition
CCOCCCNC(=O)c1c(NC(=O)c2nc(SC)ncc2Cl)sc2c1CCCC2	47.5% (inactive)
O=C(Nc1cccc(S(=O)(=O)N2CCCC2)c1)c1cncc(Br)c1	-5.81% (inactive)
CC(C)=CCCC(C)CN1CCC(n2nccc2NC(=O)c2ccccc2)CC1 (stereo unspecified)	-18.5% (inactive)
Cn1cc(C(=O)NCc2ccccc2F)cn1	3.61% (inactive)
Cc1oc2cc3oc(=O)ccc3cc2c1C	57.6% (inactive)
COc1ccc(CNC(=O)c2ccc3c(O)c(S(=O)(=O)c4ccccc4)c(=O)[nH]c3c2)cc1	6.38% (inactive)
COc1ccc(-c2c(C)c3ccc(O)c(CN4CCN(C)CC4)c3oc2=O)cc1OC	5.43% (inactive)
COc1cc(Cl)c(NC(=O)C(NS(=O)(=O)c2cccs2)C(C)C)c(OC)c1 (stereo unspecified)	-10.2% (inactive)
COc1ccccc1OCc1ccc(C(=O)NC(C)c2ccccc2)o1 (stereo unspecified)	26.2% (inactive)
O=C(NC1CCC(O)CC1)c1ccccc1OCc1ccc(F)cc1 (stereo unspecified)	-22.6% (inactive)
Cc1nn(-c2ccc(N3CCCCC3)nn2)c(C)c1CCC(=O)NCc1ccccc1F	-16.6% (inactive)
O=C(NCCCN1CCCC1=O)c1ccc(S(=O)(=O)Nc2ccccc2)cc1	-28.4% (inactive)
COc1ccc(NC(=O)C2CCCN(S(=O)(=O)c3cccc4nonc34)C2)cc1Cl (stereo unspecified)	-11.9% (inactive)
COc1ccc(S(=O)(=O)N2CCCCC2c2cc(C(=O)NCc3ccc(F)cc3)no2)cc1 (stereo unspecified)	-15% (inactive)
COc1cc(C(C(=O)NC2CCCC2)N(Cc2ccccc2)C(=O)c2snc(C(N)=O)c2N)ccc1O (stereo unspecified)	-99.2% (active)
O=C(c1ccc(N2CCOCC2)c([N+](=O)[O-])c1)N1CCN(c2ccccc2F)CC1	-77.5% (active)
C=CCNC(=S)N/N=C/c1ccc(C)s1	0% (active)
COC(=O)c1cnn(-c2ccc(C(=O)Nc3ccc(OC(F)(F)F)cc3)cc2)c1N	-14.8% (inactive)
COc1ccc(-c2nonc2NC(=O)c2oc3ccc(F)cc3c2C)cc1OC	-12.8% (inactive)

SMILES	activity change, negative = inhibition
COc1ccc(Cn2ccn(CC(=O)Nc3cc(C)ccc3C)c(=O)c2=O)cc1	15.8% (inactive)
CCC(=O)Nc1cccc(C(=O)OCc2cc(=O)n3nc(CC)sc3n2)c1	-14.2% (inactive)
CC(C)Oc1ccc(CNC(=O)C2CCN(c3nc4ccccc4n(C)c3=O)CC2)cc1	3.39% (inactive)
COc1ccc(-c2noc(CSc3nnc(-c4ccccc4)n3-c3ccc(F)cc3)n2)c(OC)c1	-21.4% (inactive)
CN(Cc1ccccc1)c1ccc(-c2nc(-c3ccccc3)no2)cc1[N+](=O)[O-]	22.8% (inactive)
CC1CCN(c2ccc(S(=O)(=O)Nc3cc(C(=O)O)cc(C(=O)O)c3)cc2[N+](=O)[O-])CC1	31% (inactive)
N#C/C(=C(/O)COC(=O)COc1ccc(Cl)cc1)c1nc2ccccc2[nH]1	-101% (active)
CC(=CCOc1ccc2ccc(=O)oc2c1)C1=CC(=O)C(C)(C)O1	-76.5% (active)
COc1ccc(C(=O)/C=C/c2cccnc2)c(OC)c1	-71.6% (active)
O=C(NC1CCCCC1)c1ccc(Cn2c(SCc3ccccc3)nc3cccnc32)cc1	13.4% (inactive)
O=C(C1CC1)N1N=C(c2ccc(Br)cc2)CC1(O)C(F)(F)F (stereo unspecified)	10% (inactive)
CCOc1ccc(NC(=O)c2cc3c(=O)n(Cc4cccs4)ccc3nc2C)cc1	-12.4% (inactive)
O=C(NC1CCCC1)C(c1ccco1)N(C(=O)c1csnn1)c1ccccc1 (stereo unspecified)	13.9% (inactive)
CCOc1ccc(-n2nc3ccc(NC(=O)c4ccc(OC)c(Cl)c4)cc3n2)cc1	1.85% (inactive)
CCOC(=O)c1ccc(CN(Cc2ccccc2)S(=O)(=O)c2ccc(Cl)cc2)cc1	-6.46% (inactive)
CCOc1ccc(N2C(=O)Nc3ccccc3C2(O)C(=O)NCc2ccco2)cc1 (stereo unspecified)	14.9% (inactive)
Cc1ccc(S(=O)(=O)N2[C@@H](c3cccc4ccccc34)C(C(=O)O)=C[C@H]2C(C)(C)C)cc1	-14.1% (inactive)
O=C(NCCCO)c1nn(-c2ccc(Cl)cc2)nc1CO	-7.65% (inactive)
